The values that follow come from paper PMC7862700, “An all-to-all approach to the identification of sequence-specific readers for epigenetic DNA modifications on cytosine”.

Common to all, as to assay: DAPPL (digital affinity profiling via proximity ligation, sequencing); 10 mM Tris-HCl pH 7.5, 50 mM NaCl, 1 mM DTT, 4% glycerol, room temperature, 30 min; GST-TFs on glutathione beads, 16-mer random dsDNA library, 0.1% formaldehyde crosslink after washing; high values mean tight binding
One assay deals with T1, FEV (Homo sapiens, UniProt Q99581 1-238).
T1 sequence: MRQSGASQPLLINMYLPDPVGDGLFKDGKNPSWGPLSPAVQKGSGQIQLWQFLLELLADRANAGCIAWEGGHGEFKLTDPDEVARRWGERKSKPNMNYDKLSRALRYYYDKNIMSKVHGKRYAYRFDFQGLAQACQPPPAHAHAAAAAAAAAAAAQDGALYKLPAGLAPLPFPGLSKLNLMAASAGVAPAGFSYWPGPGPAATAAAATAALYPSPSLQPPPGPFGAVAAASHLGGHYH
The following applies: protein: recombinant; tags: N-terminal GST; dsDNA, one strand shown. In a few lines: (§1)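 Binding signal is each hexamer's read frequency for a factor divided by its frequency in the tag-only sample. The factors were GST-fused human transcription factors from yeast, captured on glutathione beads, DNA-barcoded and pooled with that sample. Pools were incubated with 200 nmole of a random double-stranded 16-mer DNA library in Tris/NaCl/DTT/glycerol buffer at room temperature for 30 min, then washed, crosslinked with 0.1% formaldehyde, proximity-ligated with BsaI/T4 ligase (1 h, 37 °C), PCR-amplified and sequenced on an Illumina NextSeq500.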

In another assay the target is ETV5 (Homo sapiens, UniProt P41161 1-510). As to conditions: protein: recombinant; tags: N-terminal GST; dsDNA, one strand shown. In a few lines: as §1
Another assay concerns the target HSF1 (Homo sapiens, UniProt Q00613 1-529). As to conditions: protein: recombinant; tags: N-terminal GST; chain copies: 3; dsDNA, one strand shown. In a few lines: as §1
For a further assay, the target named is T2, SPIC (Homo sapiens, UniProt Q8N5J4 1-248).
T2 sequence: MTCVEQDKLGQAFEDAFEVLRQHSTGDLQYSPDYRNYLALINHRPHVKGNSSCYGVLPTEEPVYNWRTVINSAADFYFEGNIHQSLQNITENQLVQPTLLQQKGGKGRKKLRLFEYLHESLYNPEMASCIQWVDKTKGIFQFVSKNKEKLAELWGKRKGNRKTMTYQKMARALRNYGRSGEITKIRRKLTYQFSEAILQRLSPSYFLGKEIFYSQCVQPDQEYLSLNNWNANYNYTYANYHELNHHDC
As to conditions: protein: recombinant; tags: N-terminal GST; dsDNA, one strand shown. In a few lines:
as §1

The next assay concerns the target ELF4 (Homo sapiens, UniProt Q99607 1-663). As to conditions: protein: recombinant; tags: N-terminal GST; dsDNA, one strand shown. The essentials: as §1
A further assay has as its target T3, ELK4 (Homo sapiens, UniProt P28324-2 1-405).
T3 sequence: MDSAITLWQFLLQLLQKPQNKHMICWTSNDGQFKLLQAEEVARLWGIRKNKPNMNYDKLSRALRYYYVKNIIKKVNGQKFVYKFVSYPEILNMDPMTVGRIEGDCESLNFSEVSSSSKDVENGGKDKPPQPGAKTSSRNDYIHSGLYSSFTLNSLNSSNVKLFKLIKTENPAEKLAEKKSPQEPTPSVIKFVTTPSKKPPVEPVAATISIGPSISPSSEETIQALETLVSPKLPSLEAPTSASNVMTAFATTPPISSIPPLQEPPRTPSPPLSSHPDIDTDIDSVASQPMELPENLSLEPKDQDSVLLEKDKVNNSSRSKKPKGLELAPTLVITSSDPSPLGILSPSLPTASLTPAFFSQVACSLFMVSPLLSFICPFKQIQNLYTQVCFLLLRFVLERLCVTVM
As to conditions: protein: recombinant; tags: N-terminal GST; dsDNA, one strand shown. In a few lines:
as §1

A further assay concerns the target T4, ETV2 (Homo sapiens, UniProt O00321 1-342).
T4 sequence: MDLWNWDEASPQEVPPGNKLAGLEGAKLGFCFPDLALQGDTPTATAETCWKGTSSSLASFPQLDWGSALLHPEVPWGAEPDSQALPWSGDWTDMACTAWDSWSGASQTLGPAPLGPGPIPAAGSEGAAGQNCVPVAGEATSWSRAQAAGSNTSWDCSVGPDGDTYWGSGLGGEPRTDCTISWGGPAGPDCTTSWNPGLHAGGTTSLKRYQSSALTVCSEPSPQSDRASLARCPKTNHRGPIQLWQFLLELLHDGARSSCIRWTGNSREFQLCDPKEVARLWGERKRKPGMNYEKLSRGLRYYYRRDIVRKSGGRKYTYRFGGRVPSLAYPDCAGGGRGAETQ
The following applies: protein: recombinant; tags: N-terminal GST; dsDNA, one strand shown. In a few lines:
as §1

The target in the next assay is T5, ELF3 (Homo sapiens, UniProt P78545 1-371).
T5 sequence: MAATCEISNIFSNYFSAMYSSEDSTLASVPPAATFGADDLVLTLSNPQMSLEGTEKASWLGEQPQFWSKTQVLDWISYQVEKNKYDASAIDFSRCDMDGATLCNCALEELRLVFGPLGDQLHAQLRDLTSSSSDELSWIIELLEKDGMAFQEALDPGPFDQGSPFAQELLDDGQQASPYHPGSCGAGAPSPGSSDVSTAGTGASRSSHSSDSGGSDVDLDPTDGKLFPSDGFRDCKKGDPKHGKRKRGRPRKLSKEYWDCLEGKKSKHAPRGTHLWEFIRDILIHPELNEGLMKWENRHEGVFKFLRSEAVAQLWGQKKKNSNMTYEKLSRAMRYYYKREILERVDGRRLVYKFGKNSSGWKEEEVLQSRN
As to conditions: protein: recombinant; tags: N-terminal GST; dsDNA, one strand shown. The essentials:
as §1

Another assay deals with CRX (Homo sapiens, UniProt O43186 1-299). The following applies: protein: recombinant; tags: N-terminal GST; dsDNA, one strand shown. The essentials:
as §1

The next assay concerns the target ETV1 (Homo sapiens, UniProt P50549 1-477). As to conditions: protein: recombinant; tags: N-terminal GST; dsDNA, one strand shown. The essentials: as §1
The next assay concerns the target T6, ERF (Homo sapiens, UniProt P50548 1-548).
T6 sequence: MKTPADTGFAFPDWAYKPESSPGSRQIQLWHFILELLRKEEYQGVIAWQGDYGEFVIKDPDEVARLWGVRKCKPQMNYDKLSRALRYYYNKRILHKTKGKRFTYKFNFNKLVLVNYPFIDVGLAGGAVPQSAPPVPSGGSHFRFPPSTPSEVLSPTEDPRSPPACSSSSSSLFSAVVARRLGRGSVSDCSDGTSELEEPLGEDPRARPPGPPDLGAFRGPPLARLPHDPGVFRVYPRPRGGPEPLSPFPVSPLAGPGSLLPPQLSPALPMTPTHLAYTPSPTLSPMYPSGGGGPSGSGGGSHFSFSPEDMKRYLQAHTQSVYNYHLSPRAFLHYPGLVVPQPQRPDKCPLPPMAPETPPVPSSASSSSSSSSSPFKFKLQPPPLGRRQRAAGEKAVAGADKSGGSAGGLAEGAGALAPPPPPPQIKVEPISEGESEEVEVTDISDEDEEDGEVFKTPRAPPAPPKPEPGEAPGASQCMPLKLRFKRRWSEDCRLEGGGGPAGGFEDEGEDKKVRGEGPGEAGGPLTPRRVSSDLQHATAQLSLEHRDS
As to conditions: protein: recombinant; tags: N-terminal GST; dsDNA, one strand shown. In a few lines:
as §1

Another assay addresses T7, ETV3L (Homo sapiens, UniProt Q6ZN32 1-361).
T7 sequence: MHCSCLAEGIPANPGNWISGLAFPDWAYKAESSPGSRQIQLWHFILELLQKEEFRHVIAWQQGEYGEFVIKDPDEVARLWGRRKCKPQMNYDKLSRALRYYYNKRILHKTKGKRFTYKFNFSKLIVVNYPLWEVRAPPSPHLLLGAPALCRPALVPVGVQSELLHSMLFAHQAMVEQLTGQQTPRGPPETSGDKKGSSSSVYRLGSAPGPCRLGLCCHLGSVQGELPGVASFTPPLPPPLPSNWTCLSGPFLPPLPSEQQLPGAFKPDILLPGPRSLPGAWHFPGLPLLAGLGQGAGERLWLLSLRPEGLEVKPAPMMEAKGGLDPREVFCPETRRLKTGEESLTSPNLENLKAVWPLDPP
The following applies: protein: recombinant; tags: N-terminal GST; dsDNA, one strand shown. The essentials: as §1

A further assay has as its target T8, ETS2 (Homo sapiens, UniProt P15036 1-469).
T8 sequence: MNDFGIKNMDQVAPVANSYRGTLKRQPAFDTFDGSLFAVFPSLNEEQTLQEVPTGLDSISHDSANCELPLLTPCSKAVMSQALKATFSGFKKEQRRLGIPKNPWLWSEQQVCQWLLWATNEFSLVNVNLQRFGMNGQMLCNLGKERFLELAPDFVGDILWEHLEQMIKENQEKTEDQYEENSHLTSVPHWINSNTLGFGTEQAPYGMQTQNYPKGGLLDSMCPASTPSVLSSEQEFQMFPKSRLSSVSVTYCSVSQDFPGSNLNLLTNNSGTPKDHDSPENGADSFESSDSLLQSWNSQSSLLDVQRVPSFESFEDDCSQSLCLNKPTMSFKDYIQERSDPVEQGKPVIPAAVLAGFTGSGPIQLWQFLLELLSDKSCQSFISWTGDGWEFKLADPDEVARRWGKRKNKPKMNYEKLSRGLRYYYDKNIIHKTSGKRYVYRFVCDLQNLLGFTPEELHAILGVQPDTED
The following applies: protein: recombinant; tags: N-terminal GST; dsDNA, one strand shown. In a few lines: as §1

A further assay deals with T9, SPDEF (Homo sapiens, UniProt O95238 1-335).
T9 sequence: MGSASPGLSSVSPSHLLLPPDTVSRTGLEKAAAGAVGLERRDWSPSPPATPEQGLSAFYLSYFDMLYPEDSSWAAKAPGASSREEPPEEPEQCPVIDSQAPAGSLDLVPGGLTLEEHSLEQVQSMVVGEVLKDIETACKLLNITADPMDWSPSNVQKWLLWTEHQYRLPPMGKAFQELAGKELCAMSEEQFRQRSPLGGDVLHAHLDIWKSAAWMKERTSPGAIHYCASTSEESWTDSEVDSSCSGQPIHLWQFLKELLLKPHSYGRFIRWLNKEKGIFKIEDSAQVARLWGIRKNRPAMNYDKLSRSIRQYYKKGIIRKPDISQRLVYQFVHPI
The following applies: protein: recombinant; tags: N-terminal GST; dsDNA, one strand shown. The essentials: as §1

The target in the next assay is T10, ETV7 (Homo sapiens, UniProt Q9Y603 1-341).
T10 sequence: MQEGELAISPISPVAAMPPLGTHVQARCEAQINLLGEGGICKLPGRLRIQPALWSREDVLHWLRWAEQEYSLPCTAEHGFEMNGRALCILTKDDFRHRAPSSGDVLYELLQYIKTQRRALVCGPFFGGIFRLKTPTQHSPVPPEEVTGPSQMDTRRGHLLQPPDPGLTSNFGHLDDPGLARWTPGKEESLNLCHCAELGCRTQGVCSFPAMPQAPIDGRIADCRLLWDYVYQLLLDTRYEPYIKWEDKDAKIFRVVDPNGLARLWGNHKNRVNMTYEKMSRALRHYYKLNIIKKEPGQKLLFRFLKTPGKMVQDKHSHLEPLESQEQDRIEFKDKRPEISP
As to conditions: protein: recombinant; tags: N-terminal GST; dsDNA, one strand shown. The essentials: as §1

The next assay concerns the target T11, ELF5 (Homo sapiens, UniProt Q9UKW6-2 1-255).
T11 sequence: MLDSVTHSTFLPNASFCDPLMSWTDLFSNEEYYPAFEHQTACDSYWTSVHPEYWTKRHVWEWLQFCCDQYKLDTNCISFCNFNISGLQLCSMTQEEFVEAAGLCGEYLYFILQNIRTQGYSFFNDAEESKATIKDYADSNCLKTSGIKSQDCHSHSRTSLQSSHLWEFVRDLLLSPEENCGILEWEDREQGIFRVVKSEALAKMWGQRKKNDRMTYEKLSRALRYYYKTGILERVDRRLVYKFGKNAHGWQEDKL
As to conditions: protein: recombinant; tags: N-terminal GST; dsDNA, one strand shown. The essentials: as §1

The target of another assay is T12, ETV3 (Homo sapiens, UniProt P41162-2 1-143).
T12 sequence: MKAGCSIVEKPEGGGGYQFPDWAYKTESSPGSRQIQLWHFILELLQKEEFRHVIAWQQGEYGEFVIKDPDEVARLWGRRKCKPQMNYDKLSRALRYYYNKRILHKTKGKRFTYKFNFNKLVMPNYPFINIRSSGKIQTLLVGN
As to conditions: protein: recombinant; tags: N-terminal GST; dsDNA, one strand shown. The essentials:
as §1

The next assay addresses ETV6 (Homo sapiens, UniProt P41212 1-452). As to conditions: protein: recombinant; tags: N-terminal GST; dsDNA, one strand shown. In a few lines: as §1

CRX, sequence (O43186 whole entry): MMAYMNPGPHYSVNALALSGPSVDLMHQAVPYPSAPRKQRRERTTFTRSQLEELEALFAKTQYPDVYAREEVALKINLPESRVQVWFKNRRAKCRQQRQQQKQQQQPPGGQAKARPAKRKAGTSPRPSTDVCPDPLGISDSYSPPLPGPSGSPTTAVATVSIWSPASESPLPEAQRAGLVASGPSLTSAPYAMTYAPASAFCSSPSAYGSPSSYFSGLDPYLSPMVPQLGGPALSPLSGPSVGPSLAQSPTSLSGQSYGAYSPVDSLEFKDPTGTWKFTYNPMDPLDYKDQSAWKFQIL
ETV6, sequence (P41212 whole entry): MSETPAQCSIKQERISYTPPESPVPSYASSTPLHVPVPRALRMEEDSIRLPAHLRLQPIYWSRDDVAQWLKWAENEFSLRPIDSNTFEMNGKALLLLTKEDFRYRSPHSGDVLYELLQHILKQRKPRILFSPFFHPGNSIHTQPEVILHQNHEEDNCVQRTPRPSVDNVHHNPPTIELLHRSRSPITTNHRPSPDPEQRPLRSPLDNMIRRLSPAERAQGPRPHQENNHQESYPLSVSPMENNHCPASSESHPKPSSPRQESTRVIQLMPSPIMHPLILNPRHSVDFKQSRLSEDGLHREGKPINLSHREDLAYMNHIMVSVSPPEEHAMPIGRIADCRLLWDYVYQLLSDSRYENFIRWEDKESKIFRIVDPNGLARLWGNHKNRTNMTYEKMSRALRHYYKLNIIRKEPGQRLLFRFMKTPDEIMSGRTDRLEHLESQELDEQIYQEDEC
HSF1, sequence (Q00613 whole entry): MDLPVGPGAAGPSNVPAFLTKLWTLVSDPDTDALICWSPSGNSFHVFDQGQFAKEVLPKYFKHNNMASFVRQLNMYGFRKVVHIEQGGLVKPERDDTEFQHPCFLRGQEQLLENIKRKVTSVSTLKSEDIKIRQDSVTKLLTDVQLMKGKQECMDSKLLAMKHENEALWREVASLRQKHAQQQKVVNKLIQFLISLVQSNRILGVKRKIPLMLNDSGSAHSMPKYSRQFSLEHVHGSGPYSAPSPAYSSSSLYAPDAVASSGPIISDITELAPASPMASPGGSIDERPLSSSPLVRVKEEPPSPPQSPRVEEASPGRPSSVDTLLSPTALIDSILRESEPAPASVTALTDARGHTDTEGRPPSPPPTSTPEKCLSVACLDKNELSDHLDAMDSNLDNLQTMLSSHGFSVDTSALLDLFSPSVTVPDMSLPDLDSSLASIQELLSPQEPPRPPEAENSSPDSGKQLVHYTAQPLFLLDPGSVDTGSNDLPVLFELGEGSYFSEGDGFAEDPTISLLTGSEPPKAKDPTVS
ETV1, sequence (P50549 whole entry): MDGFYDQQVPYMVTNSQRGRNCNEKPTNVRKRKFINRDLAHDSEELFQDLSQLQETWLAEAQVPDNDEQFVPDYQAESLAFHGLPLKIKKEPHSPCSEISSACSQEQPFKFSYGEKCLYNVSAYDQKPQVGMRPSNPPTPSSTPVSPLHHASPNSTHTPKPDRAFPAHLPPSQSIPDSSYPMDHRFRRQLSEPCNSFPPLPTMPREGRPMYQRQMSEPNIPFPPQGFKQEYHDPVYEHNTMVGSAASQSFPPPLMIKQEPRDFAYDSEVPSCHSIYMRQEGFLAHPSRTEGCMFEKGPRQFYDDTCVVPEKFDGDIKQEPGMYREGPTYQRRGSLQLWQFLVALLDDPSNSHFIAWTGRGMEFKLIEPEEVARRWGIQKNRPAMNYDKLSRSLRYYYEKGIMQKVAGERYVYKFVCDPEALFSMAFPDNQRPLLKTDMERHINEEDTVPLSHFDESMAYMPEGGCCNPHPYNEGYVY
ELF4, sequence (Q99607 whole entry): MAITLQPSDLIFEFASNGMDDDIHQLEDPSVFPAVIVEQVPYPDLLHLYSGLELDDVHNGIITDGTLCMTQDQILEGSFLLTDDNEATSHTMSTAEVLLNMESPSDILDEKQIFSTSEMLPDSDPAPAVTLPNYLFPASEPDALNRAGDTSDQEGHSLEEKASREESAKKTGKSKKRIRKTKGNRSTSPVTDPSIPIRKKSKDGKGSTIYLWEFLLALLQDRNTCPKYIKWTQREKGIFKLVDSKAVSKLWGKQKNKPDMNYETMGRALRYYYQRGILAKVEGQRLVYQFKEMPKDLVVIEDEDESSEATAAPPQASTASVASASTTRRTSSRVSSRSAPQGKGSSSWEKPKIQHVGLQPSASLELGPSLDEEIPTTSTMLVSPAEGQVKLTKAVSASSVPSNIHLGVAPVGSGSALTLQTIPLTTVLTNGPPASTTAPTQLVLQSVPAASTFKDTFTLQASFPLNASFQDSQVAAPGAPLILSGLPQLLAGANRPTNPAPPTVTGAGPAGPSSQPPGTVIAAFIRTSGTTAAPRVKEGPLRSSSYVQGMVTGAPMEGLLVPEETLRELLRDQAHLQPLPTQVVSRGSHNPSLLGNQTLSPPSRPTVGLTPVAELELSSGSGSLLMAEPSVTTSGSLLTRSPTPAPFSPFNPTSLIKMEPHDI
ETV5, sequence (P41161 whole entry): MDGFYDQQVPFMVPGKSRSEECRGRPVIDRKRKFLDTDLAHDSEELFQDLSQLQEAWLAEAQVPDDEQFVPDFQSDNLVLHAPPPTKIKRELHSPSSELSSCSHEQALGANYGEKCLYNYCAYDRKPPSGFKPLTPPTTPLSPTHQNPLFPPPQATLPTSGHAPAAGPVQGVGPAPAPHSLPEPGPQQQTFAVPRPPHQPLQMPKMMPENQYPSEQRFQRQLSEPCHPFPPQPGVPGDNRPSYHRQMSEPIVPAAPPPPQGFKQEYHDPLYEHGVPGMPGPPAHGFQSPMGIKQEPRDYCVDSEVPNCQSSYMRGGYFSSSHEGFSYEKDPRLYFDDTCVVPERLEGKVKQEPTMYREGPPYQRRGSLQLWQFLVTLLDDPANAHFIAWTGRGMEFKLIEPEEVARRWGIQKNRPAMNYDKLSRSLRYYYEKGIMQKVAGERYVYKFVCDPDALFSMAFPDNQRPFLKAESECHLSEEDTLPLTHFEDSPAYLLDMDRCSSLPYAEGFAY

In the case of TTATAT, the binding signal is 1.33 fold enrichment (6-mer frequency, TF over GST control) with FEV; 1.26 fold enrichment (6-mer frequency, TF over GST control) with ETV5; 1.76 fold enrichment (6-mer frequency, TF over GST control) in the assay with HSF1; 1.44 fold enrichment (6-mer frequency, TF over GST control) with SPIC; 1.34 fold enrichment (6-mer frequency, TF over GST control) with ELF4; 1.45 fold enrichment (6-mer frequency, TF over GST control) in the assay with ELK4. In addition, the binding signal was 1.46 fold enrichment (6-mer frequency, TF over GST control) in the assay with ETV2; 1.44 fold enrichment (6-mer frequency, TF over GST control) in the assay with ELF3; 2.47 fold enrichment (6-mer frequency, TF over GST control) in the assay with CRX; 1.34 fold enrichment (6-mer frequency, TF over GST control) with ETV1; 1.23 fold enrichment (6-mer frequency, TF over GST control) in the assay with ERF; 1.37 fold enrichment (6-mer frequency, TF over GST control) with ETV3L. Further, the binding signal with ETS2 is 1.39 fold enrichment (6-mer frequency, TF over GST control); with SPDEF, 1.4 fold enrichment (6-mer frequency, TF over GST control); with ETV7, 1.38 fold enrichment (6-mer frequency, TF over GST control); in the assay with ELF5, 1.28 fold enrichment (6-mer frequency, TF over GST control); with ETV3 it was 1.44 fold enrichment (6-mer frequency, TF over GST control); with ETV6, 1.36 fold enrichment (6-mer frequency, TF over GST control).
